This is an account of results in PubChem BioAssay (NCI).

The structures appear in SMILES notation. This is part of a sample that, as a whole, favours compounds with a hit. Of some 79,000 tested, about 15% had one in any assay. A number with no mark means an inactive call. The source made the active and inactive calls. No stated cut-off is given here; in the data, active means growth inhibition above about 70%; inactive means the rest.

Test [1] in a line: NCI Yeast Anticancer Drug Screen. Data for the rad50 strain (AID 155).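 Further: 0% = growth of vehicle-only cultures of the same strain.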 To be noted: S. cerevisiae rad50 strain growth inhibition, active compounds read high. The procedure, abridged:
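Vehicle-treated cultures provide the reference for the growth inhibition reported for compound-exposed, repair-deficient yeast.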

The nature of test [2]: NCI Yeast Anticancer Drug Screen. Data for the mec2-1 strain (AID 157). To be noted: S. cerevisiae mec2-1 strain, active compounds read high. The procedure, abridged: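 Each compound was tested on mec2-1 yeast, a strain altered in DNA damage repair or cell cycle control. Growth inhibition is reported relative to vehicle.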
Test [3] can be described thus: NCI Yeast Anticancer Drug Screen. Data for the sgs1 mgt1 strain (AID 161).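 Further: 0% = growth of cultures given vehicle only.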 To be noted: S. cerevisiae sgs1 mgt1 strain, active compounds read high. The procedure, abridged: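 Mutant yeast exposed to compound; growth scored against vehicle-only wells.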
Test [4] is described as follows: NCI Yeast Anticancer Drug Screen. Data for the cln2 rad14 strain (AID 165).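 Further: 0% = growth equal to vehicle treated cultures.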 To be noted: S. cerevisiae cln2 rad14 strain, active compounds read high. Put shortly: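 Test compounds were added to cln2 rad14 yeast cultures; inhibition of growth was then determined by comparison with vehicle treatment.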
The nature of test [5]: NCI Yeast Anticancer Drug Screen. Data for the bub3 strain (AID 167). To be noted: S. cerevisiae bub3 mutant strain, active compounds read high. The procedure, abridged:
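Mutant yeast screening strain plus compound; vehicle-treated cultures serve as the 0% inhibition reference.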

Test [6] in a line: NCI Yeast Anticancer Drug Screen. Data for the mlh1 rad18 strain (AID 175). To be noted: S. cerevisiae mlh1 rad18 strain growth inhibition, active compounds read high. The procedure, abridged:
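Inhibition values reflect reduced growth of mutant yeast versus vehicle-treated controls following compound exposure; the mutations affect DNA damage repair.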

The mark [7] stands for this setting: at 5.0 µM (retest, dose inferred, filed as 0.5).
Setting [8] is: at 50.0 µM (retest, dose inferred, filed as 5.0).

Regarding `COc1ccc2c(c1)OC(OC)(c1ccccc1)C(O)(OC)C2=O` (stereo not given), the growth inhibition was 1% in test [1] (setting [7]); 21% in test [1] (setting [8]); 40.7% in test [1] (at 50.0 µM); -7% in test [2] (setting [7]); 22% in test [2] (setting [8]); 31.8% in test [2] (at 50.0 µM). Further, the growth inhibition in test [3] (setting [7]) was 3%; in test [3] (setting [8]), 35%; in test [3] (at 50.0 µM) it was 59%; in test [4] (setting [7]) it was -9%; in test [4] (setting [8]) it was 15%; in test [4] (at 50.0 µM), 7.25%. The growth inhibition in test [5] (setting [7]) is -1%; in test [5] (setting [8]), 17%; in test [5] (at 50.0 µM), 20.4%; in test [6] (setting [7]), -4%; in test [6] (setting [8]), 33%; in test [6] (at 50.0 µM) it was 44.4%.

As to `c1cc[c]([Sn]([S]c2ccccn2)([c]2ccccc2)[c]2ccccc2)cc1`, the growth inhibition is 100% (active) in test [1] (setting [7]); 99% (active) in test [1] (setting [8]); 99.5% (active) in test [1] (at 50.0 µM); 100% (active) in test [2] (setting [7]); 99% (active) in test [2] (setting [8]); 99.5% (active) in test [2] (at 50.0 µM). The growth inhibition in test [3] (setting [7]) was 99% (active); in test [3] (setting [8]) it was 99% (active); in test [3] (at 50.0 µM) it was 99.1% (active); in test [4] (setting [7]), 99% (active); in test [4] (setting [8]), 99% (active); in test [4] (at 50.0 µM), 97% (active). The growth inhibition in test [5] (setting [7]) was 96% (active); in test [5] (setting [8]), 99% (active); in test [5] (at 50.0 µM), 99.2% (active); in test [6] (setting [7]) it was 99% (active); in test [6] (setting [8]), 99% (active); in test [6] (at 50.0 µM), 99.2% (active).

Regarding `COc1ccc(C2Oc3ccc(Cl)cc3C=C2[N+](=O)[O-])cc1` (stereo not given), the growth inhibition in test [1] (setting [7]) is 99% (active); in test [1] (setting [8]) it was 93% (active); in test [1] (at 50.0 µM) it was 80.4% (active); in test [2] (setting [7]) it was 99% (active); in test [2] (setting [8]) it was 95% (active); in test [2] (at 50.0 µM), 87.1% (active). Moreover, the growth inhibition is 99% (active) in test [3] (setting [7]); 95% (active) in test [3] (setting [8]); 82.5% (active) in test [3] (at 50.0 µM); 99% (active) in test [4] (setting [7]); 93% (active) in test [4] (setting [8]); 83.2% (active) in test [4] (at 50.0 µM). Also, the growth inhibition in test [5] (setting [7]) is 99% (active); in test [5] (setting [8]), 94% (active); in test [5] (at 50.0 µM), 84.4% (active); in test [6] (setting [7]), 99% (active); in test [6] (setting [8]), 95% (active); in test [6] (at 50.0 µM), 79% (active).

Consider `N#CSCC(=O)c1ccccc1`, for which the growth inhibition in test [1] (setting [7]) was 93% (active); in test [1] (setting [8]), 98% (active); in test [1] (at 50.0 µM), 98.8% (active); in test [2] (setting [7]), 95% (active); in test [2] (setting [8]), 99% (active); in test [2] (at 50.0 µM), 99.2% (active). Besides, the growth inhibition in test [3] (setting [7]) is 95% (active); in test [3] (setting [8]), 98% (active); in test [3] (at 50.0 µM), 97.5% (active); in test [4] (setting [7]), 87% (active); in test [4] (setting [8]), 99% (active); in test [4] (at 50.0 µM), 97.2% (active). Further, the growth inhibition in test [5] (setting [7]) is 94% (active); in test [5] (setting [8]) it was 98% (active); in test [5] (at 50.0 µM), 99% (active); in test [6] (setting [7]), 92% (active); in test [6] (setting [8]) it was 98% (active); in test [6] (at 50.0 µM), 98.6% (active).

In the case of `C1=Nc2ccccc2C=Nc2ccccc2C=Nc2ccccc2C=Nc2ccccc21.[Cl-].[Pt+2]`, the growth inhibition in test [1] (setting [7]) was 55%; in test [1] (setting [8]), 93% (active); in test [1] (at 50.0 µM) it was 85% (active); in test [2] (setting [7]) it was 80% (active); in test [2] (setting [8]) it was 97% (active); in test [2] (at 50.0 µM), 82.2% (active). Also, the growth inhibition was 36% in test [3] (setting [7]); 89% (active) in test [3] (setting [8]); 76.8% (active) in test [3] (at 50.0 µM); 25% in test [4] (setting [7]); 69% in test [4] (setting [8]); 60% in test [4] (at 50.0 µM). Further, the growth inhibition was 75% (active) in test [5] (setting [7]); 87% (active) in test [5] (setting [8]); 74.7% (active) in test [5] (at 50.0 µM); 63% in test [6] (setting [7]); 97% (active) in test [6] (setting [8]); 81.4% (active) in test [6] (at 50.0 µM).

Turning to `CC[N+](C)(CC)CCCOC(=O)c1ccccc1Oc1ccc(C)cc1`, the growth inhibition in test [1] (setting [7]) is 1%; in test [1] (setting [8]), 0%; in test [1] (at 50.0 µM), 75.5% (active); in test [2] (setting [7]), -17%; in test [2] (setting [8]), -8%; in test [2] (at 50.0 µM) it was 13.8%. The growth inhibition is -9% in test [3] (setting [7]); -7% in test [3] (setting [8]); 21.9% in test [3] (at 50.0 µM); -4% in test [4] (setting [7]); -6% in test [4] (setting [8]); -0.85% in test [4] (at 50.0 µM). Also, the growth inhibition in test [5] (setting [7]) was 2%; in test [5] (setting [8]), 42%; in test [5] (at 50.0 µM), 12.8%; in test [6] (setting [7]), 15%; in test [6] (setting [8]) it was 3%; in test [6] (at 50.0 µM), 14.9%.

As to `CC(=O)OC1=C(Br)CCc2ccccc21`, the growth inhibition in test [1] (setting [7]) was 13%; in test [1] (setting [8]) it was 99% (active); in test [1] (at 50.0 µM), 98.2% (active); in test [2] (setting [7]), 13%; in test [2] (setting [8]), 100% (active); in test [2] (at 50.0 µM), 97.3% (active). Besides, the growth inhibition is 41% in test [3] (setting [7]); 99% (active) in test [3] (setting [8]); 91.2% (active) in test [3] (at 50.0 µM); 11% in test [4] (setting [7]); 98% (active) in test [4] (setting [8]); 86.3% (active) in test [4] (at 50.0 µM). The growth inhibition in test [5] (setting [7]) is 18%; in test [5] (setting [8]) it was 100% (active); in test [5] (at 50.0 µM), 88.3% (active); in test [6] (setting [7]), 39%; in test [6] (setting [8]) it was 99% (active); in test [6] (at 50.0 µM), 89.6% (active).

With `O=C1NC(=O)C(c2ccccc2)(c2ccccc2)C2CC3c4[nH]c5ccccc5c4CCN3CC12` (stereo not given), the growth inhibition in test [1] (setting [7]) was 5%; in test [1] (setting [8]), 61%; in test [1] (at 50.0 µM), 64.5%; in test [2] (setting [7]), 6%; in test [2] (setting [8]) it was 63%; in test [2] (at 50.0 µM), 59.1%. In addition, the growth inhibition in test [3] (setting [7]) is 5%; in test [3] (setting [8]), 65%; in test [3] (at 50.0 µM), 56%; in test [4] (setting [7]), 6%; in test [4] (setting [8]), 66%; in test [4] (at 50.0 µM), 46.6%. In addition, the growth inhibition in test [5] (setting [7]) was 6%; in test [5] (setting [8]), 51%; in test [5] (at 50.0 µM) it was 37.5%; in test [6] (setting [7]), 1%; in test [6] (setting [8]) it was 60%; in test [6] (at 50.0 µM), 73.8% (active).

In the case of `CCCCCNc1ccc2c(cc1=O)C(NC(C)=O)CCc1cc(OC)c(OC)c(OC)c1-2` (stereo not given), the growth inhibition in test [1] (setting [7]) was 16%; in test [1] (setting [8]) it was 89% (active); in test [1] (at 50.0 µM) it was 13.4%; in test [2] (setting [7]) it was 10%; in test [2] (setting [8]), 97% (active); in test [2] (at 50.0 µM), 19.8%. In addition, the growth inhibition in test [3] (setting [7]) was 11%; in test [3] (setting [8]) it was 98% (active); in test [3] (at 50.0 µM), 18.2%; in test [4] (setting [7]) it was 16%; in test [4] (setting [8]), 93% (active); in test [4] (at 50.0 µM), 71.7% (active). In addition, the growth inhibition is 21% in test [5] (setting [7]); 97% (active) in test [5] (setting [8]); 45.2% in test [5] (at 50.0 µM); 19% in test [6] (setting [7]); 95% (active) in test [6] (setting [8]); 24.9% in test [6] (at 50.0 µM).

For the compound `O=C1C(=O)C(Br)(c2ccccc2)C(=O)C1c1ccccc1` (stereo not given), the growth inhibition was -16% in test [1] (setting [7]); 4% in test [1] (setting [8]); 52.5% in test [1] (at 50.0 µM); -22% in test [2] (setting [7]); 2% in test [2] (setting [8]); 71.4% (active) in test [2] (at 50.0 µM). Besides, the growth inhibition in test [3] (setting [7]) is -19%; in test [3] (setting [8]), 8%; in test [3] (at 50.0 µM) it was 13.2%; in test [4] (setting [7]), -2%; in test [4] (setting [8]), 72% (active); in test [4] (at 50.0 µM), 93.8% (active). The growth inhibition is 85% (active) in test [5] (setting [7]); 97% (active) in test [5] (setting [8]); 97.7% (active) in test [5] (at 50.0 µM); 7% in test [6] (setting [7]); 20% in test [6] (setting [8]); 97.7% (active) in test [6] (at 50.0 µM).
